# Laboratory results: ChEMBL document CHEMBL3988442, “University of Dundee, Small-Polar-MMV Screening Library” (2021)
# Target: T1, Tyrosyl-tRNA synthetase, putative (Trypanosoma cruzi (strain CL Brener)) (UniProt Q4DSP6)
# T1 sequence (whole entry): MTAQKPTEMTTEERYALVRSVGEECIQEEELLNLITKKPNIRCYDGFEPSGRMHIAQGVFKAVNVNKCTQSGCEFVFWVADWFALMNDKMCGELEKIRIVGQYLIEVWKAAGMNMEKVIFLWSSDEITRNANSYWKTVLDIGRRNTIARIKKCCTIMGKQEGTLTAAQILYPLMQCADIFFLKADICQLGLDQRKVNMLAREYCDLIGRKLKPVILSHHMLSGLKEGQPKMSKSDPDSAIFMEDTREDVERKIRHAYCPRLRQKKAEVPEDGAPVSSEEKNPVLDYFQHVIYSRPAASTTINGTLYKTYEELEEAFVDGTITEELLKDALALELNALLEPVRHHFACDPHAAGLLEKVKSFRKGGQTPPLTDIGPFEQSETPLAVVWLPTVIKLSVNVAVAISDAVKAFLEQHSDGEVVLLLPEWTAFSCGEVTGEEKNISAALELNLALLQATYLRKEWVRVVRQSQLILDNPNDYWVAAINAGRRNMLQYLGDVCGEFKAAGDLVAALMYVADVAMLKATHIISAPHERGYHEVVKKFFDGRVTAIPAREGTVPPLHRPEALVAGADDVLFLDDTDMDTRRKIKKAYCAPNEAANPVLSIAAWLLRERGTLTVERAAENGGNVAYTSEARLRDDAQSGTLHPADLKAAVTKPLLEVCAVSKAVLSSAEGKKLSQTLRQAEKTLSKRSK
# Experiment: Trypanosoma cruzi tyrosyl tRNA synthetase (TcYRS) _High Tyrosine SOP; also: in the data most compounds retested in dose-response had high values
# Assay type: functional
# Set-up: scale not given: direction of the effect not stated beside the values
# Conditions: 30 µM
row,Compound,Percent Effect [%]
1,CCS(=O)(=O)N1C[C@H]2CCC[C@@]2(COc2ccccn2)C1,2.12
2,Cc1ccc(CNCCOc2ccc(S(C)(=O)=O)cc2)cc1,4.17
3,Cn1nnc2cc(C(=O)N3CCCC3Cc3ccccc3)ccc21 (stereo not drawn),0
4,Cn1cnnc1C1CCCN(C(=O)NCCOc2ccccc2)C1 (stereo not drawn),5.71
5,Cc1ccc(-c2cccc(-c3ccn(CCN4CCCC4)n3)c2)nn1,5.82
6,c1coc(-c2nnc(CN3CCCC(CN4CCCCCC4)C3)o2)c1 (stereo not drawn),5.32
7,OC(CN1CCN(Cc2ccc(F)cc2)CC1)C1CC1 (stereo not drawn),6.45
8,CCCNC(=O)c1ccc(NC(=O)c2cccc(OCC)c2)cc1,0.529
9,Cc1cc(CN2CCOC(CN(C)c3cccnn3)C2)no1 (stereo not drawn),0.952
10,Cc1noc(C)c1CN1CCN(C(=O)Cn2cncn2)CC1,2.15
11,CC(C)(C)C(=O)N1CCC(c2nc(O)cc(-c3ccccn3)n2)CC1,2.15
12,COc1cc(CNCc2ccc(C(C)O)cc2)cc2c1OCO2 (stereo not drawn),9.9
13,c1cnc(-c2nc(CNCCn3cccn3)cs2)nc1,-0.49
14,O=C(NCCNc1ccccn1)N1CCSCC1,1.48
15,O=C(CS(=O)(=O)c1ccccc1Cl)NC1CCCCNC1=O (stereo not drawn),2.91
16,N#CC1(C(=O)NCCCNc2ccc(C(F)(F)F)cn2)CCCC1,2.45
17,O=C1CCc2cc(-c3csc(CCN4CCCC4=O)n3)ccc2N1,15.5
18,CCn1c(C(=O)N2CCN(C(=O)COC)CC2)cc2ccccc21,7.77
19,CC(O)CC(C)(C)CNC(=O)NCc1cccc(-n2ccnc2)c1 (stereo not drawn),-1.07
20,CCS(=O)(=O)NCCNC(=O)c1cc(Cl)c2c(c1)OCCCO2,2.15

row,Compound,Percent Effect [%]
1,COc1c(CNCc2ccnc(N3CCCC3)c2)c(C)nn1C,7.29
2,C[C@H]1C[C@@H]2CCN(C(=O)c3ccncn3)C[C@H]2O1,5.94
3,CCNC(=O)NC(=O)CSC(C)c1ccccc1F (stereo not drawn),3.83
4,CN(Cc1ccsc1)C(=O)Nc1ccc(S(C)(=O)=O)nc1,9.36
5,Cc1cc(F)ccc1OC1(C(=O)O)CCN(Cc2ccncc2)CC1,10.4
6,COc1cc(NC(=O)Cn2ccc3sc(C)cc3c2=O)cc(OC)c1,1.06
7,O=C(CCCc1nnc(-c2ccccc2)o1)N1CCN(CCO)CC1,2.46
8,CNc1cc2c(nn1)CCN(C(=O)c1ccoc1)C2,1.91
9,O=C1NC2(CCN(C(=O)c3ccccc3)CC2)CC1c1cccnc1 (stereo not drawn),6.25
10,CNC(=O)[C@H]1C[C@@H]2CN(S(=O)(=O)c3ccccc3)C[C@@H]2N1C(C)=O,5.38
11,CC(=O)NCC(=O)N1Cc2nccn2CC(Cn2cccn2)C1 (stereo not drawn),5.41
12,CCc1cnc2c(c1NCc1ccncc1)c(=O)n(C)c(=O)n2C,6.45
13,CCn1cnnc1C1CCN(C(=O)COCCc2ccccc2)CC1,-2.86
14,Cc1nc(C2CCCN(C(=O)CCCn3ccnc3C)C2)no1 (stereo not drawn),-0.971
15,O=C(c1cscn1)N1C[C@H]2CCCC(OCc3cccnc3)[C@H]2C1 (stereo partly drawn),1.04
16,CSc1cccc(CNC(=O)C2CC(=O)N(CCN(C)C)C2)c1 (stereo not drawn),4.92
17,COc1ccc(-c2noc(CN3CCOCC3C)n2)cc1OC (stereo not drawn),5.42
18,OCC1CCCN1c1cc(NCCNc2ccccn2)ncn1 (stereo not drawn),2.15
19,O=C(Nc1cc(F)ccc1OCC1CCCO1)c1ccccn1 (stereo not drawn),2.86

# Target: T1, Tyrosyl-tRNA synthetase, putative (Trypanosoma cruzi (strain CL Brener))
# Experiment: Trypanosoma cruzi tyrosyl tRNA synthetase (TcYRS) SOP
# Assay type: functional
# Set-up: scale not given: direction of the effect not stated beside the values
# Conditions: 30 µM
row,Compound,Percent Effect [%]
1,CCS(=O)(=O)N1C[C@H]2CCC[C@@]2(COc2ccccn2)C1,5.13
2,Cc1ccc(CNCCOc2ccc(S(C)(=O)=O)cc2)cc1,-1.24
3,Cn1nnc2cc(C(=O)N3CCCC3Cc3ccccc3)ccc21 (stereo not drawn),5
4,Cn1cnnc1C1CCCN(C(=O)NCCOc2ccccc2)C1 (stereo not drawn),21.2
5,Cc1ccc(-c2cccc(-c3ccn(CCN4CCCC4)n3)c2)nn1,0
6,c1coc(-c2nnc(CN3CCCC(CN4CCCCCC4)C3)o2)c1 (stereo not drawn),10.4
7,OC(CN1CCN(Cc2ccc(F)cc2)CC1)C1CC1 (stereo not drawn),20
8,CCCNC(=O)c1ccc(NC(=O)c2cccc(OCC)c2)cc1,2.44
9,Cc1cc(CN2CCOC(CN(C)c3cccnn3)C2)no1 (stereo not drawn),2.35
10,Cc1noc(C)c1CN1CCN(C(=O)Cn2cncn2)CC1,11.1
11,CC(C)(C)C(=O)N1CCC(c2nc(O)cc(-c3ccccn3)n2)CC1,1.3
12,COc1cc(CNCc2ccc(C(C)O)cc2)cc2c1OCO2 (stereo not drawn),28.1
13,c1cnc(-c2nc(CNCCn3cccn3)cs2)nc1,-4.88
14,O=C(NCCNc1ccccn1)N1CCSCC1,1.24
15,O=C(CS(=O)(=O)c1ccccc1Cl)NC1CCCCNC1=O (stereo not drawn),14.6
16,N#CC1(C(=O)NCCCNc2ccc(C(F)(F)F)cn2)CCCC1,4.88
17,O=C1CCc2cc(-c3csc(CCN4CCCC4=O)n3)ccc2N1,19.5
18,CCn1c(C(=O)N2CCN(C(=O)COC)CC2)cc2ccccc21,21.9
19,CC(O)CC(C)(C)CNC(=O)NCc1cccc(-n2ccnc2)c1 (stereo not drawn),-1.24
20,CCS(=O)(=O)NCCNC(=O)c1cc(Cl)c2c(c1)OCCCO2,16.1

row,Compound,Percent Effect [%]
1,COc1c(CNCc2ccnc(N3CCCC3)c2)c(C)nn1C,15.2
2,C[C@H]1C[C@@H]2CCN(C(=O)c3ccncn3)C[C@H]2O1,8.54
3,CCNC(=O)NC(=O)CSC(C)c1ccccc1F (stereo not drawn),25.9
4,CN(Cc1ccsc1)C(=O)Nc1ccc(S(C)(=O)=O)nc1,24.1
5,Cc1cc(F)ccc1OC1(C(=O)O)CCN(Cc2ccncc2)CC1,21
6,COc1cc(NC(=O)Cn2ccc3sc(C)cc3c2=O)cc(OC)c1,11.5
7,O=C(CCCc1nnc(-c2ccccc2)o1)N1CCN(CCO)CC1,8.86
8,CNc1cc2c(nn1)CCN(C(=O)c1ccoc1)C2,-25.9
9,O=C1NC2(CCN(C(=O)c3ccccc3)CC2)CC1c1cccnc1 (stereo not drawn),13.6
10,CNC(=O)[C@H]1C[C@@H]2CN(S(=O)(=O)c3ccccc3)C[C@@H]2N1C(C)=O,11.1
11,CC(=O)NCC(=O)N1Cc2nccn2CC(Cn2cccn2)C1 (stereo not drawn),7.69
12,CCc1cnc2c(c1NCc1ccncc1)c(=O)n(C)c(=O)n2C,10
13,CCn1cnnc1C1CCN(C(=O)COCCc2ccccc2)CC1,2.35
14,Cc1nc(C2CCCN(C(=O)CCCn3ccnc3C)C2)no1 (stereo not drawn),-2.44
15,O=C(c1cscn1)N1C[C@H]2CCCC(OCc3cccnc3)[C@H]2C1 (stereo partly drawn),12.5
16,CSc1cccc(CNC(=O)C2CC(=O)N(CCN(C)C)C2)c1 (stereo not drawn),13.6
17,COc1ccc(-c2noc(CN3CCOCC3C)n2)cc1OC (stereo not drawn),16.1
18,OCC1CCCN1c1cc(NCCNc2ccccn2)ncn1 (stereo not drawn),10
19,O=C(Nc1cc(F)ccc1OCC1CCCO1)c1ccccn1 (stereo not drawn),9.41
